In PubChem BioAssay one finds composite z-score and z-score data, which are given here for 13 compounds.

Assay [1] concerns Human papillomavirus type 1a protein E7 (residues 44-93). Briefly: small molecules binding HPV E7 44-93 – biochemical, small-molecule microarray, residues 44-93, 635 nm fluorescence, primary screen (AID 1108).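 Further: E7 fragment applied at 1 µg/mL in TBST for 1 h at 4 C; score combines spot fluorescence with its signal to noise ratio.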 The conditions noted are these: fluorescence 635 nm, higher = more signal.
Assay [2] in a line: hepatitis C replication reporter changes, two-sided – Huh7 cells, luciferase reporter, HCV replication inhibitor project, primary screen (AID 1109).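 Further: huh7 hepatoma cells harbouring a luciferase neomycin HCV replicon reporter; luciferase luminescence as measure of HCV replicon replication; test concentration not given here.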 The following applies: Huh7 HCV replicon luciferase reporter, 48 h; higher = more signal. (A reporter such as luciferase makes a cellular process visible.)
Assay [3] addresses Left-right determination factor 2 (Homo sapiens) (UniProt O00292). Nature of the assay: small molecules binding LEFTY2 protein – biochemical, small-molecule microarray, 635 nm fluorescence scan, primary screen (AID 1110). The following applies: higher = more signal.
Assay [4] deals with Calmodulin-1 (Homo sapiens) (UniProt P0DP23). Briefly: small molecules binding calmodulin-1 with EGTA – biochemical, small-molecule microarray, Cy5-labelled CALM1, profiling panel (AID 1111).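 Further: labelled calmodulin applied in Tris saline Tween buffer holding calcium plus EGTA and DTT.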 The conditions noted are these: Cy5-CALM1 binding fluorescence, higher = more signal.
The target is the same in assay [5]. Nature of the assay: small molecules binding Ca-loaded calmodulin-1 – biochemical, small-molecule microarray, Cy5-labelled CALM1, plus calcium, artefact control for SMM control-protein annotation, profiling panel (AID 1112).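 Further: score merges spot fluorescence with signal to noise from triplicate slides.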 The following applies: Cy5-CALM1 binding fluorescence, higher = more signal.
Assay [6] in a line: probe aWnt5a binding to arrayed compounds – biochemical, biotinylated probe, 635/667 nm fluorescence, primary screen (AID 1113).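 Further: score merges 667 nm fluorescence intensity with signal-to-noise per printed feature.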 The following applies: small-molecule microarray, higher = more signal.
The nature of assay [7]: probe aShh binding to arrayed compounds – biochemical, biotinylated probe, 635/667 nm fluorescence, primary screen (AID 1114).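 Further: probe is biotin-labelled aShh protein from a stem cell growth factor screen; measures binding of labelled protein to compounds printed on the slide; score merges feature fluorescence at 667 nm with signal-to-noise.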 The conditions noted are these: small-molecule microarray, higher = more signal.
The nature of assay [8]: probe aNog binding to arrayed compounds – biochemical, biotinylated probe, 635/667 nm fluorescence, primary screen (AID 1115).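 Further: probe is biotinylated aNog protein used at 0.15 µg/mL for 1 h at 4 C; z-score combines 667 nm fluorescence of each spot with its signal to noise.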 The following applies: small-molecule microarray, higher = more signal.
Assay [9] addresses Torsin-1A-interacting protein 1 (Homo sapiens) (UniProt Q5JTV8). Nature of the assay: compound microarray binding of lysate hLAP1 – cell lysate, small-molecule microarray, COS7 lysate, 635/667 nm fluorescence, primary screen (AID 1116). The following applies: 635 nm fluorescence, higher = more signal.
In assay [10] the target is Alpha-bungarotoxin (Bungarus multicinctus) (UniProt P60615). Nature of the assay: compounds binding labelled alpha-BTX control protein – biochemical, small-molecule microarray, Alexa647 label, 635/667 nm fluorescence, artefact control for SMM control protein annotation, profiling panel (AID 1117). The following applies: alpha-BTX-A647 binding fluorescence, higher = more signal.
Chain of Alpha-bungarotoxin (Bungarus multicinctus) (P60615 whole entry, looked up): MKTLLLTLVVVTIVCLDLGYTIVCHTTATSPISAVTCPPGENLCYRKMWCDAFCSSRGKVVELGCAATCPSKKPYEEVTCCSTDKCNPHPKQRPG

Chain of Torsin-1A-interacting protein 1 (Homo sapiens) (Q5JTV8 whole entry, looked up): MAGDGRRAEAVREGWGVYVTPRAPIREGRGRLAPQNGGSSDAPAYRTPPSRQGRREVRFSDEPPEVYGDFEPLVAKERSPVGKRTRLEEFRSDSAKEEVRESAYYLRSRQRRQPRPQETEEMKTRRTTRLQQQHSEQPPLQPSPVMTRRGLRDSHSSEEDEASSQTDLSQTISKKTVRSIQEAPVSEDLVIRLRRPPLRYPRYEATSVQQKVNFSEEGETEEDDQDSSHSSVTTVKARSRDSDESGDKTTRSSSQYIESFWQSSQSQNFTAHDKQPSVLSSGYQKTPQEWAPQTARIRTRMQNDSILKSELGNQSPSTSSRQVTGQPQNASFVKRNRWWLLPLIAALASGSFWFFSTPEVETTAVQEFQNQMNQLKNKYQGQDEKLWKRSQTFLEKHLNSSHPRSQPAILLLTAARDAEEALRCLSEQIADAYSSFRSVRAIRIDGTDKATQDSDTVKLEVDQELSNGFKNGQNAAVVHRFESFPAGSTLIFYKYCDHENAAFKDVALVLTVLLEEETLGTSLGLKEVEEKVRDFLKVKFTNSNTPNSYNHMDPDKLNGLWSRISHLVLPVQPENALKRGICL
Chain of Left-right determination factor 2 (Homo sapiens) (O00292 whole entry, looked up): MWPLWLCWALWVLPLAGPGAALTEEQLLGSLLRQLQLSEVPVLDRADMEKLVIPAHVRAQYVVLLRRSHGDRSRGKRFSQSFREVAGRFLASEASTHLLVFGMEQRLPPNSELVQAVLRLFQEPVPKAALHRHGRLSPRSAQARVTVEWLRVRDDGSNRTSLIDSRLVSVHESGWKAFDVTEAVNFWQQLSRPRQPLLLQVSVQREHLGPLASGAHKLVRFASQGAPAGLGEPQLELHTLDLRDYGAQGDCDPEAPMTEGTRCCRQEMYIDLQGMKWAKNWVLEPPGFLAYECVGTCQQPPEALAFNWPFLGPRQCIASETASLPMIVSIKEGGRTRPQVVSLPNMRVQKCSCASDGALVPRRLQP

For the compound `CC[C@@H](c1ccccc1)n1c(=O)n2n(c1=O)[C@H]1[C@H](O)[C@@H]3O[C@@H]3C(=O)[C@H]1CC2`, the composite z-score in assay [1] was 0.225; in assay [3], 0.497; in [4], -0.202; in assay [5] it was -0.246; in assay [6], -0.101; in assay [7], -0.0474. The results for the composite z-score in [8], in assay [9] and in assay [10] were -0.209, -0.113 and 0.414, respectively. Further, the z-score in assay [2] is -4.01.

As for `C#CCCCON=C1C[C@@H](O)[C@@H](O)[C@@H]2[C@@H]3C(=O)N(C(C)(C)C)C(=O)[C@@H]3CC[C@@H]12`, the composite z-score is 0.0592 in assay [1]; -0.442 in [3]; -0.389 in [4]; -0.165 in assay [5]; -0.0721 in [6]; -0.338 in assay [7]. Further, the composite z-score is 0.305 in assay [8], 0.805 in assay [9] and 0.323 in assay [10]. In [2], this compound came in with a z-score of 1.17.

`CCN1C(=O)[C@H]2[C@H]3[C@H](O)[C@H](O)CC(=NOC[C@H]4O[C@H](c5ccccc5)C=C[C@@H]4Oc4ccc(OC)cc4)[C@@H]3CC[C@H]2C1=O`: the composite z-score in assay [1] was 0.783; in assay [3] it was 0.621; in [4], 0.406; in [5], -0.332; in assay [6], -0.0045; in assay [7], 0.318. Further, the composite z-score in [8] was found to be 0.364; in [9], 0.447; in assay [10], 1.05. The same compound showed a z-score in assay [2] of -1.65.

Turning to `CC(C)CON=C1C[C@@H](O)[C@@H](O)[C@@H]2[C@@H]3C(=O)N(c4ccc(F)cc4F)C(=O)[C@@H]3CC[C@H]12`, the composite z-score was 1.38 in assay [1]; 0.923 in assay [3]; 0.0597 in assay [4]; -0.809 in [5]; -0.0735 in assay [6]; -0.0169 in assay [7]. Further, the composite z-score in assay [8] came to 0.106; in assay [9], 0.272; in [10] it was 0.198. For the same compound, the z-score in [2] was -0.666.

`CCOC(=O)[C@H](CC(C)C)NC(=O)CCC1CC(OC(=O)NCc2cccc3ccccc23)CC2(CCCC(COC(=O)NCC3CCCCC3)O2)O1` (stereo not given in full): the composite z-score in assay [1] was 1.31; in assay [3], 0.559; in assay [4], 0.162; in assay [5], -0.376; in assay [6] it was -0.0792; in assay [7] it was -0.2. The values for the composite z-score in assay [8], in assay [9] and in assay [10] were -0.256, 0.158 and 0.742, respectively. The compound further displayed a z-score in assay [2] of -1.93.

Turning to `CO[C@@H]1C=CCC(=O)N2CCC[C@H]2C(=O)OC[C@@H](C)C(=O)OC[C@H]1C`, the composite z-score was -0.291 in [1]; 0.837 in [3]; -0.759 in assay [4]; -1.02 in [5]; -0.0896 in [6]; -0.0362 in assay [7]. Further, the composite z-score in [8] was -0.246; in assay [9], -0.0837; in [10] it was -0.276. The compound also returned a z-score in assay [2] of 0.189.

For the compound `C=Cc1ccc([C@H]2N[C@H](C(=O)O)CC[C@@H]2C)cc1`, the composite z-score in assay [1] is -1.08; in assay [3] it was 0.712; in assay [4] it was -0.478; in assay [5] it was 0.222; in assay [6], -0.105; in assay [7], -0.0553. Also, the composite z-score in assay [8] was -0.147; in assay [9] it was -0.0037; in [10] it was -0.112. Also, the z-score in [2] is -1.09.

On to `CCOC(=O)[C@H](Cc1ccccc1)NC(=O)CCC1CC(OC(=O)NCCc2ccc(F)cc2)CC2(CCCC(COC(=O)NCCc3ccc(Cl)cc3)O2)O1` (stereo not given in full), for which the composite z-score in assay [1] was 1.33; in assay [3], 0.546; in [4], 1.28; in assay [5] it was 0.198; in assay [6], -0.158; in assay [7], -0.0977. The composite z-score in assay [8] turned out to be 0.232; in assay [9], 0.949; in assay [10], 0.49. Besides, the z-score in assay [2] was -0.226.

Regarding `CCOC(=O)NN=C1C[C@@H](O)[C@@H](O)[C@@H]2[C@@H]3C(=O)N(Cc4ccc5c(c4)OCO5)C(=O)[C@@H]3CC[C@H]12`, the composite z-score in assay [1] was 0.581; in [3] it was -0.0985; in assay [4] it was -0.569; in [5], -0.0188; in [6], -0.129; in assay [7], -0.206. In addition, the composite z-score in assay [8] was -0.177; in [9], 1.05; in assay [10] it was 0.543. The z-score in assay [2] worked out at 0.603.

For the compound `O=c1n(Cc2cc3c(cc2Cl)OCO3)c(=O)n2n1CC[C@@H]1C(=NOC[C@@H](O)COCc3ccco3)[C@H]3O[C@H]3[C@@H](O)[C@@H]12`, the composite z-score in assay [1] is 0.77; in assay [3], 0.436; in [4], -0.25; in assay [5], -0.535; in assay [6], -0.0556; in assay [7], -0.0709. Further, the composite z-score was -0.0544 in assay [8], 0.469 in assay [9] and 0.423 in assay [10]. For the same compound, the z-score in assay [2] was -0.76.

As for `COC(=O)CC=C[C@@H](C)[C@@H](C=NO[C@@H](C)c1cc(-c2c(C)cc(C)cc2C)no1)NS(=O)(=O)c1ccc(C)cc1`, the composite z-score in assay [1] was -0.707; in assay [3], -1.36; in assay [4], -0.3; in assay [5] it was 0.573; in assay [6] it was -0.202; in [7], -0.138. In addition, the composite z-score in assay [8] was 0.0011; in [9], -0.436; in assay [10] it was -0.744. The z-score in assay [2] was -1.6.

For the compound `CC(C)=NOC[C@@H](C)[C@H](OCc1ccccc1)C(C)C`, the composite z-score is -1.19 in [1]; -0.0001 in assay [3]; -0.211 in assay [4]; -0.285 in assay [5]; -0.0758 in assay [6]; -0.0709 in [7]. Moreover, the composite z-score was -0.402 in [8], -0.368 in [9] and 0.213 in [10]. Also, in [2], the z-score was -0.801.

With `C[C@@H](c1ccccc1)N1C(=O)[C@H]2[C@H]3[C@H](O)[C@H](O)CC(=NO[C@@H]4O[C@H](CO)[C@@H](O)[C@H](O)[C@H]4O)[C@H]3CC[C@H]2C1=O`, the composite z-score is 0.668 in assay [1]; 0.414 in assay [3]; -0.222 in [4]; -0.461 in [5]; -0.196 in assay [6]; 0.147 in assay [7]. Also, the composite z-score was -0.206 in assay [8], 0.163 in assay [9] and 0.556 in assay [10]. This compound yielded a z-score in [2] of -0.087.
